About 83,000 compounds went through this panel and 20% of them were active in at least one assay; those are over-represented in the sample as a whole.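 A percent growth of 40 corresponds to 60% growth inhibition; 0 means no net growth; -100 means all cells died. Active threshold: below 10.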 Calls of active or inactive are those of the source.

Here are results for 39 compounds from PubChem BioAssay (NCI).

The subject of the first test is SK-MEL-2 melanoma. In words: NCI-60 one-dose screen, 48 h (100 = growth as untreated, 0 = no growth, -100 = all killed). Conditions: 10 µM unless noted.
For `COc1ccc(NC(=O)c2sc3c(=O)[nH]c(C(F)(F)F)nc3c2C)cc1`, the growth is 91.5% (inactive).
With `O=C(Nc1cccc(Cl)c1)Nc1ccccc1Cl`, the growth is 98.5% (inactive).
As to `NC(=O)N/N=C\c1ccc([N+](=O)[O-])o1`, the growth was 114% (inactive).
On to `CCN(CC)Cc1cc(Nc2ccnc3ccc(OC)cc23)ccc1O`, for which the growth is 26.5% (inactive).
The same measure, in the same setting: the same measure for `CC(C)(C)c1nn(-c2ccccc2)c2c1C(=O)CSC(c1ccc3c(c1)OCO3)N2` (stereo not drawn): 101% (inactive).
`CN(C)N1C(=O)c2c(Cl)c(Cl)c(Cl)c(Cl)c2C1=O`: the growth is 105% (inactive).
As for `O=c1c2cc(Cl)ccc2oc2ccc(OCCCCCN3CCCCC3)cc12`, the growth was 64.8% (inactive).
Take `C=CCOc1ccc2c(C)cc(=O)oc2c1`: the growth was 129% (inactive).
For `O=C(CSc1nc2c(n1Nc1ccccc1)-c1ccccc1SC2)Nc1nccs1`, the growth was 102% (inactive).
Still for that read-out and setting: the same measure for `CCNC(=O)c1ccc2c(c1)nc(-c1ccc(Cl)cc1)n2-c1cc(C(C)(C)C)[nH]n1`: 46.6% (inactive).
The same measure, in the same setting: the value for `CC(C)CC1NC(=O)C(CC(C)C)N(CO)C1=O` (stereo not drawn) was 93.9% (inactive).
`CCn1c(=O)c(C(=O)NCCCO)c(O)c2ccccc21`: the growth was 112% (inactive).
As for `COc1cc(NCC(O)CN(CC(C)C)CC(C)C)c2ncccc2c1` (stereo not drawn), the growth was 100% (inactive).
Still for that read-out and setting: the same measure for `CC(=O)Nc1ccc(/C=N/N2CCCCCC2)cc1`: 118% (inactive); for `O=c1oc2ccccc2cc1-c1cc(-c2ccc(-c3cc(-c4cc5ccccc5oc4=O)nc(-c4cc5ccccc5oc4=O)c3)cc2)cc(-c2cc3ccccc3oc2=O)n1`: 106% (inactive); for `CCN(CC)c1ccc(/C=N/N=C(N)N)cc1`: 49.1% (inactive).
Consider `Cc1ccc(C)c2c1SC1=NNC(Oc3ccc(Cl)cc3)=C(C#N)C(=N)N12`, for which the growth was 132% (inactive).
In the case of `CCOC(=O)C(Cc1ccccc1)n1c(O)c(/C=N/c2ncc(Cc3ccc(Cl)cc3Cl)s2)sc1=S` (stereo not drawn), the growth is -18.4% (active).
Turning to `COc1ccc(-c2cnc(-c3ccncc3-c3cccc(OC)c3)o2)cc1`, the growth was 5.27% (active).
On the same count and under the same terms, the same measure for `Cc1ccc(OC2=C(C#N)C(=N)N3C(=NN2)Sc2c(C)ccc(C)c23)cc1`: 121% (inactive); for `O=C(Nc1ccncc1)C(=O)c1cn(S(=O)(=O)c2cccc(Cl)c2F)c2ccccc12`: 60.6% (inactive); for `CN1C(=O)NC(Cc2c[nH]c3c(Cl)cccc23)C1=O` (stereo not drawn): 106% (inactive).
On to `COc1ccc(C(=O)OC2C(OC3C(O)COC(O[C@H]4C[C@H]5[C@@H]6CC=C7C[C@@H](O)CC[C@]7(C)[C@H]6CC[C@]5(C)[C@H]4[C@H](C)C(=O)CCC(C)C)C3OC(C)=O)OCC(O)C2O)cc1` (stereo partly drawn), for which the growth was -52% (active).
On to `C[C@@H]1N=C(c2ccc3ccccc3c2)Nc2nc3ccccn3c2C1=O`, for which the growth is 36.3% (inactive).
Still for that read-out and setting: the value for `O=[N+]([O-])c1ccc(N=Nc2c(NNc3ccc([N+](=O)[O-])cn3)cc(S(=O)(=O)O)c3ccccc23)nc1` was 108% (inactive); that for `CS(=O)(=O)c1ccc(C(=O)N/N=C/c2ccccc2Cl)cc1` was 104% (inactive).
Take `CC1=C(O)C(=O)CC1`: the growth was 118% (inactive).
Consider `O=C(N/N=C/c1ccc([N+](=O)[O-])cc1)c1ccccc1Nc1ccnc(C(F)(F)F)c1`, for which the growth is 58.5% (inactive).
`Cc1ccc(C(CN(C)C)C(=O)c2ccccc2)cc1` (stereo not drawn): the growth was 49.7% (inactive).
Regarding `CN1CCC2(CC1)N=C(SCC(=O)Nc1cnc3ccccc3c1)C(c1ccc(Br)cc1)=N2`, the growth was -31.2% (active).
As for `Nc1c(C(=O)C[C@@H](N)CO)ccc2c1C(=O)CCO2`, the growth was 46.8% (inactive).
Turning to `Cc1ccncc1NC=O`, the growth is 108% (inactive).
Still for that read-out and setting: the value for `Cc1c2c(cc3c1[nH]c1ccccc13)C=NCC2` was 109% (inactive).
`O=S1(=O)NCCCN1CCNc1nccc(-c2c(-c3cccc(O)c3)nc3sccn23)n1`: the growth was 29.4% (inactive).
Still for that read-out and setting: the value for `CCc1c(C)c2ccc(O)c(-c3cc(-c4ccccc4)c(C#N)c(=O)[nH]3)c2oc1=O` was 117% (inactive); that for `COc1ccc2nc3cc(Cl)ccc3c(NC(=O)CSc3ccc(Cl)cc3)c2c1` was -88.5% (active); that for `C=CC(=O)N1CN(C(=O)C=C)CN(C(=O)C=C)C1` was 110% (inactive).
Take `CCCC(CCC)(C(N)=O)C(=O)O`: the growth is 120% (inactive).
Regarding `C=CCCCCOc1cccc(/C=C2\N=C3SCCCN3C2=O)c1`, the growth is 91.3% (inactive).

The next test relates to EKVX NSCLC. The test is described as above. Conditions: 10 µM unless noted.
`COc1ccc(NC(=O)c2sc3c(=O)[nH]c(C(F)(F)F)nc3c2C)cc1`: the growth is 83.8% (inactive).
`O=C(Nc1cccc(Cl)c1)Nc1ccccc1Cl`: the growth was 72.1% (inactive).
On to `NC(=O)N/N=C\c1ccc([N+](=O)[O-])o1`, for which the growth was 75.2% (inactive).
For the compound `CCN(CC)Cc1cc(Nc2ccnc3ccc(OC)cc23)ccc1O`, the growth is 67.1% (inactive).
For the compound `CC(C)(C)c1nn(-c2ccccc2)c2c1C(=O)CSC(c1ccc3c(c1)OCO3)N2` (stereo not drawn), the growth was 80.2% (inactive).
`CN(C)N1C(=O)c2c(Cl)c(Cl)c(Cl)c(Cl)c2C1=O`: the growth is 124% (inactive).
With `O=c1c2cc(Cl)ccc2oc2ccc(OCCCCCN3CCCCC3)cc12`, the growth is 70.3% (inactive).
As to `C=CCOc1ccc2c(C)cc(=O)oc2c1`, the growth is 106% (inactive).
Regarding `O=C(CSc1nc2c(n1Nc1ccccc1)-c1ccccc1SC2)Nc1nccs1`, the growth is 89.3% (inactive).
For `CCNC(=O)c1ccc2c(c1)nc(-c1ccc(Cl)cc1)n2-c1cc(C(C)(C)C)[nH]n1`, the growth is 42.8% (inactive).
For the compound `CC(C)CC1NC(=O)C(CC(C)C)N(CO)C1=O` (stereo not drawn), the growth was 115% (inactive).
Same read-out and setting: the same measure for `CCn1c(=O)c(C(=O)NCCCO)c(O)c2ccccc21`: 65.6% (inactive); for `COc1cc(NCC(O)CN(CC(C)C)CC(C)C)c2ncccc2c1` (stereo not drawn): 93.2% (inactive).
For `CC(=O)Nc1ccc(/C=N/N2CCCCCC2)cc1`, the growth was 98.8% (inactive).
Turning to `O=c1oc2ccccc2cc1-c1cc(-c2ccc(-c3cc(-c4cc5ccccc5oc4=O)nc(-c4cc5ccccc5oc4=O)c3)cc2)cc(-c2cc3ccccc3oc2=O)n1`, the growth was 96% (inactive).
Consider `CCN(CC)c1ccc(/C=N/N=C(N)N)cc1`, for which the growth is 76.5% (inactive).
As for `Cc1ccc(C)c2c1SC1=NNC(Oc3ccc(Cl)cc3)=C(C#N)C(=N)N12`, the growth is 100% (inactive).
Consider `CCOC(=O)C(Cc1ccccc1)n1c(O)c(/C=N/c2ncc(Cc3ccc(Cl)cc3Cl)s2)sc1=S` (stereo not drawn), for which the growth is 10.8% (inactive).
As for `COc1ccc(-c2cnc(-c3ccncc3-c3cccc(OC)c3)o2)cc1`, the growth is 58.1% (inactive).
`Cc1ccc(OC2=C(C#N)C(=N)N3C(=NN2)Sc2c(C)ccc(C)c23)cc1`: the growth is 91.5% (inactive).
Regarding `O=C(Nc1ccncc1)C(=O)c1cn(S(=O)(=O)c2cccc(Cl)c2F)c2ccccc12`, the growth is 59.2% (inactive).
Take `CN1C(=O)NC(Cc2c[nH]c3c(Cl)cccc23)C1=O` (stereo not drawn): the growth is 118% (inactive).
Regarding `COc1ccc(C(=O)OC2C(OC3C(O)COC(O[C@H]4C[C@H]5[C@@H]6CC=C7C[C@@H](O)CC[C@]7(C)[C@H]6CC[C@]5(C)[C@H]4[C@H](C)C(=O)CCC(C)C)C3OC(C)=O)OCC(O)C2O)cc1` (stereo partly drawn), the growth was 7.53% (active).
With `C[C@@H]1N=C(c2ccc3ccccc3c2)Nc2nc3ccccn3c2C1=O`, the growth is 75.6% (inactive).
Same read-out and setting: the value for `O=[N+]([O-])c1ccc(N=Nc2c(NNc3ccc([N+](=O)[O-])cn3)cc(S(=O)(=O)O)c3ccccc23)nc1` was 91.1% (inactive); that for `CS(=O)(=O)c1ccc(C(=O)N/N=C/c2ccccc2Cl)cc1` was 97% (inactive).
On to `CC1=C(O)C(=O)CC1`, for which the growth is 96.2% (inactive).
Take `O=C(N/N=C/c1ccc([N+](=O)[O-])cc1)c1ccccc1Nc1ccnc(C(F)(F)F)c1`: the growth is 67.5% (inactive).
For the compound `Cc1ccc(C(CN(C)C)C(=O)c2ccccc2)cc1` (stereo not drawn), the growth was 68.7% (inactive).
With `CN1CCC2(CC1)N=C(SCC(=O)Nc1cnc3ccccc3c1)C(c1ccc(Br)cc1)=N2`, the growth is 37.9% (inactive).
`Nc1c(C(=O)C[C@@H](N)CO)ccc2c1C(=O)CCO2`: the growth was 97.8% (inactive).
As to `Cc1ccncc1NC=O`, the growth is 101% (inactive).
The same measure, in the same setting: the value for `Cc1c2c(cc3c1[nH]c1ccccc13)C=NCC2` was 80% (inactive).
Regarding `O=S1(=O)NCCCN1CCNc1nccc(-c2c(-c3cccc(O)c3)nc3sccn23)n1`, the growth is 141% (inactive).
Take `CCc1c(C)c2ccc(O)c(-c3cc(-c4ccccc4)c(C#N)c(=O)[nH]3)c2oc1=O`: the growth is 101% (inactive).
Same read-out and setting: the value for `COc1ccc2nc3cc(Cl)ccc3c(NC(=O)CSc3ccc(Cl)cc3)c2c1` was -62.4% (active); that for `C=CC(=O)N1CN(C(=O)C=C)CN(C(=O)C=C)C1` was 108% (inactive).
On to `CCCC(CCC)(C(N)=O)C(=O)O`, for which the growth was 105% (inactive).
Still for that read-out and setting: the value for `C=CCCCCOc1cccc(/C=C2\N=C3SCCCN3C2=O)c1` was 95.9% (inactive).
